According to PubChem BioAssay (EPA / NIEHS):
Where “and” joins values, the source holds several entries; their conditions need not be identical. Equal values may be shown once. Inconclusive results are not listed. The source holds several records for some structures; these can differ, active in one and inactive in another. Calls of active or inactive are those of the source. Rule for the calls, unless noted: active = hit-call score of the fitted dose curve at least 0.9, where 1 is the maximum; inconclusive = response in the unintended direction; inactive = score below 0.9.

Columns and labels:
[1] = target: Estrogen receptor beta (Homo sapiens) (UniProt Q92731); experiment: OT_ER_ERbERb_1440: Odyssey Thera (OT) 24-hour HEK293T Protein-Complementation Assay for Estrogen Receptor-beta/-beta Homodimer (AID 2283380);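 note: fluorescence gain from ER beta LBD homodimer complementation read by laser scanning cytometry; scored as signal increase over DMSO baseline for both agonists and antagonists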
Summary of the method: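 Fluorescence increase, nuclear for agonists or whole-cell for antagonists, relative to DMSO vehicle, quantified by laser scanning cytometer after fixation and Draq5 staining. Readout from 24 h treatment of HEK293T cells carrying complementation-paired ER beta LBD (aa 310-547).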

[2] = target: Estrogen receptor (Homo sapiens) (UniProt P03372); experiment: OT_ERa_GFPERaERE_0480: Odyssey Thera (OT) 8-hour HeLa Transcription Induction Assay for Estrogen Receptor (AID 2283381; active = hit-call score of the fitted dose curve at least 0.9, where 1 is the maximum; inactive = score below 0.9)
Summary of the method: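 An 8 h HeLa transcription-induction format with a GFP reporter under ERE control, read by fluorescence microscopy; single endpoint fitted positively with DMSO as baseline.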

[3] = target: Estrogen receptor (Homo sapiens) (UniProt P03372); experiment: OT_ERa_GFPERaERE_0120: Odyssey Thera (OT) 2-hour HeLa Transcription Induction Assay for Estrogen Receptor (AID 2283382)
Summary of the method: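 Two-hour compound treatment of HeLa cells preceded microscopy imaging of an inducible fluorescent reporter. Image-based quantification gave one endpoint, analysed for signal increase relative to DMSO controls.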

[4] = target: Bile acid receptor (Homo sapiens) (UniProt Q96RI1); experiment: OT_FXR_FXRSRC1_0480: Odyssey Thera (OT) 8-hour HEK293T Protein-Complementation Assay for Farnesoid X receptor/SRC-1 Co-activator (AID 2283383)
Summary of the method: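 Readings were taken 8 h after dosing HEK293T cells in a split-reporter complementation format pairing FXR with SRC-1. Increased fluorescence relative to DMSO-treated wells defined activity.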

[5] = target: Bile acid receptor (Homo sapiens) (UniProt Q96RI1); experiment: OT_FXR_FXRSRC1_1440: Odyssey Thera (OT) 24-hour HEK293T Protein-Complementation Assay for Farnesoid X receptor/SRC-1 Co-activator (AID 2283384)
Summary of the method: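 Single endpoint, analysed for increased fluorescence against DMSO controls. HEK293T cells carrying FXR and SRC-1 linked to complementary reporter halves were exposed to chemicals for 24 h before reading.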

[6] = target: Retinoic acid receptor RXR-alpha (Homo sapiens) (UniProt P19793); experiment: OT_NURR1_NURR1RXRa_0480: Odyssey Thera (OT) 8-hour HEK293T Protein Complementation Assay for Nurr1/retinoid X receptor (RXR) (AID 2283385)
Summary of the method: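 Gain in fluorescent complementation signal over DMSO, measured 8 hours after chemical dosing of human kidney HEK293T cells, indicated enhanced Nurr1–RXRα association.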

[7] = target: Retinoic acid receptor RXR-alpha (Homo sapiens) (UniProt P19793); experiment: OT_NURR1_NURR1RXRa_1440: Odyssey Thera (OT) 24-hour HEK293T Protein Complementation Assay for Nurr1/retinoid X receptor (RXR) (AID 2283386)
Summary of the method: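 Cell-based binding reporter: HEK293T cells, 24 h exposure, fluorescence-detected fragment complementation, DMSO as baseline.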

[8] = target: Peroxisome proliferator-activated receptor gamma (Homo sapiens) (UniProt P37231); experiment: OT_PPARg_PPARgSRC1_0480: Odyssey Thera (OT) 8-hour Protein-Complementation Assay for Peroxisome Proliferator-activated Receptor Gamma / SRC-1 Co-activator (AID 2283387);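 note: nuclear to cytoplasmic split Venus YFP fluorescence ratio reporting PPARg SRC-1 interaction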
Summary of the method: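 Read-out: 488 nm N/C fluorescence ratio from complemented Venus YFP fragments, ≥350 cells per image, gain-of-signal fitted against DMSO baseline. Fusions of PPARg/SRC-1 with IFP1/IFP2 expressed transiently in HEK293T; compounds applied 8 h.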

[9] = target: Peroxisome proliferator-activated receptor gamma (Homo sapiens) (UniProt P37231); experiment: OT_PPARg_PPARgSRC1_1440: Odyssey Thera (OT) 24-hour Protein-Complementation Assay for Peroxisome Proliferator-activated Receptor Gamma/ SRC-1 Co-activator (AID 2283388);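 note: nuclear to cytoplasmic ratio of reconstituted Venus YFP fluorescence in fixed imaged cells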
Summary of the method: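 Protein-fragment complementation between PPARg and coactivator SRC-1 was measured by fluorescence imaging in transiently transfected HEK293T cells after 24 h treatment. Signal was quantified as N/C ratio in the 488 nm channel, with DMSO as negative control.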

[10] = CEETOX_H295R_11DCORT: CeeTox H295R High-throughput Steroidogenesis Assay for 11-Deoxycortisol (11DCORT) (AID 2283432; active = hit-call score of the fitted dose curve at least 0.9, where 1 is the maximum; inactive = score below 0.9;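 for AC50: 11-deoxycortisol secreted into the medium measured by LC-MS/MS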); conditions: actives raise or lower the signal
Summary of the method: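 H295R cells; 10 uM forskolin prestim 48 h; compound in 0.1% DMSO 48 h; media extracted with MTBE; 11-deoxycortisol by LC-MS/MS, 7-point standard curve; gain/loss vs DMSO baseline; viability by MTT in same wells.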

[11] = CEETOX_H295R_OHPREG: CeeTox H295R High-throughput Steroidogenesis Assay for OH-Pregnenolone (OHPREG) (AID 2283434; active = hit-call score of the fitted dose curve at least 0.9, where 1 is the maximum; inactive = score below 0.9); conditions: actives raise or lower the signal
Summary of the method: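 Secreted 17alpha-hydroxypregnenolone measured by HPLC-MS/MS after liquid-liquid extraction. Human adrenal H295R cells received 48 h forskolin (10 uM) stimulation before 48 h chemical exposure at 0.1% final DMSO; MTT viability in same wells; bidirectional fit against DMSO.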

[12] = CEETOX_H295R_OHPROG: CeeTox H295R High-throughput Steroidogenesis Assay for OH-Progesterone (OHPROG) (AID 2283435; active = hit-call score of the fitted dose curve at least 0.9, where 1 is the maximum; inactive = score below 0.9;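 for AC50: 17alpha-hydroxyprogesterone secreted into medium measured by HPLC-MS/MS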); conditions: actives raise or lower the signal
Summary of the method: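 Human adrenocortical H295R cells, passage 10 or lower, were treated with chemical for 48 h after forskolin priming, and hormone output in the medium was quantified by LC-MS/MS.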

[13] = CEETOX_H295R_CORTIC: CeeTox H295R High-throughput Steroidogenesis Assay for Corticosterone (CORTIC) (AID 2283437; active = hit-call score of the fitted dose curve at least 0.9, where 1 is the maximum; inactive = score below 0.9); conditions: actives raise or lower the signal
Summary of the method: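 Medium corticosterone was quantified by tandem mass spectrometry following 48 hours of chemical exposure (0.1% DMSO) in human H295R cells previously stimulated 48 hours with 10 uM forskolin. Viability checked by MTT; chemicals diluted and retested when viability fell below 70%.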

[14] = CEETOX_H295R_CORTISOL: CeeTox H295R High-throughput Steroidogenesis Assay for Cortisol (AID 2283438; active = hit-call score of the fitted dose curve at least 0.9, where 1 is the maximum; inactive = score below 0.9;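 note: cortisol secreted into medium quantified by LC-MS/MS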); conditions: actives raise or lower the signal
Summary of the method: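 Steroidogenesis in H295R, per modified OECD 456: 48 h forskolin (10 uM), then 48 h exposure, 0.1% DMSO. Cortisol by extraction and tandem MS; viability by MTT (570/650 nm); cytotoxic chemicals diluted and re-tested.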

[15] = CEETOX_H295R_DOC: CeeTox H295R High-throughput Steroidogenesis Assay for DOC (AID 2283439; active = hit-call score of the fitted dose curve at least 0.9, where 1 is the maximum; inactive = score below 0.9); conditions: actives raise or lower the signal
Summary of the method: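 H295R, fsk 10 uM ×48 h pre, cmpd ×48 h (0.1% DMSO). Media → MTBE extr. → LC-MS/MS, DOC. Bidirectional fit vs DMSO; MTT viability same wells, re-test diluted if <70%.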

[16] = CEETOX_H295R_ESTRADIOL: CeeTox H295R High-throughput Steroidogenesis Assay for Estradiol (AID 2283440; active = hit-call score of the fitted dose curve at least 0.9, where 1 is the maximum; inactive = score below 0.9;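 note: estradiol secreted into medium quantified by LC-MS/MS after dansyl derivatisation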); conditions: actives raise or lower the signal
Summary of the method: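 Estradiol secreted into the medium was measured by tandem mass spectrometry after liquid-liquid extraction and dansylation. Human H295R cells had been forskolin-primed (10 uM, 48 h) before a 48 h chemical exposure with 0.1% DMSO.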

[17] = CEETOX_H295R_ESTRONE: CeeTox H295R High-throughput Steroidogenesis Assay for Estrone (AID 2283441; active = hit-call score of the fitted dose curve at least 0.9, where 1 is the maximum; inactive = score below 0.9;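 note: estrone secreted into medium measured by LC-MS/MS after dansyl derivatization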); conditions: actives raise or lower the signal
Summary of the method: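 Forskolin-stimulated H295R cells are treated 48 h with chemical, and estrone in the medium is measured by LC-MS/MS. Activity is fitted in both directions relative to DMSO controls, with chemicals diluted until MTT viability reaches at least 70%.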

[18] = CEETOX_H295R_PROG: CeeTox H295R High-throughput Steroidogenesis Assay for Progesterone (PROG) (AID 2283442; active = hit-call score of the fitted dose curve at least 0.9, where 1 is the maximum; inactive = score below 0.9;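 for AC50: human H295R adrenal cells primed with 10 µM forskolin before dosing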); conditions: actives raise or lower the signal
Summary of the method: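 Steps: seed H295R cells and let them adhere overnight; prime 48 h with 10 uM forskolin; dose with compound in DMSO at 0.1% final for 48 h; extract medium steroids with MTBE; measure progesterone by LC-MS/MS. MTT viability was run in the same wells.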

[19] = read-out: Tumor necrosis factor receptor superfamily member 6 (Homo sapiens) (UniProt P25445); experiment: LTEA_HepaRG_FAS: Life Technologies and Expression Analysis (LTEA) Assay for Fas cell surface death receptor (FAS) using HepaRG (AID 2283447; active = hit-call score of the fitted dose curve at least 0.9, where 1 is the maximum; inactive = score below 0.9); conditions: mRNA level, 48 h; actives raise or lower the signal
Summary of the method: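 FAS transcript level was measured by TaqMan qRT-PCR against three housekeeping genes after 48 h chemical exposure. Cells were HepaRG, 0.5% DMSO vehicle, with a top concentration of 100 uM and half-log dilutions over eight points, in duplicate.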

Measured: AC50

Chain of Estrogen receptor beta (Homo sapiens) (Q92731 whole entry, looked up, the tested form may be a part): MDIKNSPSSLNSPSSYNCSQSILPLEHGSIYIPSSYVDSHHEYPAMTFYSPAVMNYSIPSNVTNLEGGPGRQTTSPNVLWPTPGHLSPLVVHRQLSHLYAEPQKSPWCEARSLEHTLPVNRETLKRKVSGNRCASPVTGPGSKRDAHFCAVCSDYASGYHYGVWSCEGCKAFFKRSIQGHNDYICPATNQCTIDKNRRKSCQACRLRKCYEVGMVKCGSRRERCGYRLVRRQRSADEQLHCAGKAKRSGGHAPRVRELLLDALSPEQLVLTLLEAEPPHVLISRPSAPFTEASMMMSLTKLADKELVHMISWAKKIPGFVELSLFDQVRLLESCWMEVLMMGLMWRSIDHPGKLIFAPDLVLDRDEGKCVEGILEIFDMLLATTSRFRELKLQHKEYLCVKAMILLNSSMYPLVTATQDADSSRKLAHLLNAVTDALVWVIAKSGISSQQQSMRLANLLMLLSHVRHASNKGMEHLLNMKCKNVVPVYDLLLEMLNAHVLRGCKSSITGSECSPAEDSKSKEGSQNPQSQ
Chain of Estrogen receptor (Homo sapiens) (P03372 whole entry, looked up): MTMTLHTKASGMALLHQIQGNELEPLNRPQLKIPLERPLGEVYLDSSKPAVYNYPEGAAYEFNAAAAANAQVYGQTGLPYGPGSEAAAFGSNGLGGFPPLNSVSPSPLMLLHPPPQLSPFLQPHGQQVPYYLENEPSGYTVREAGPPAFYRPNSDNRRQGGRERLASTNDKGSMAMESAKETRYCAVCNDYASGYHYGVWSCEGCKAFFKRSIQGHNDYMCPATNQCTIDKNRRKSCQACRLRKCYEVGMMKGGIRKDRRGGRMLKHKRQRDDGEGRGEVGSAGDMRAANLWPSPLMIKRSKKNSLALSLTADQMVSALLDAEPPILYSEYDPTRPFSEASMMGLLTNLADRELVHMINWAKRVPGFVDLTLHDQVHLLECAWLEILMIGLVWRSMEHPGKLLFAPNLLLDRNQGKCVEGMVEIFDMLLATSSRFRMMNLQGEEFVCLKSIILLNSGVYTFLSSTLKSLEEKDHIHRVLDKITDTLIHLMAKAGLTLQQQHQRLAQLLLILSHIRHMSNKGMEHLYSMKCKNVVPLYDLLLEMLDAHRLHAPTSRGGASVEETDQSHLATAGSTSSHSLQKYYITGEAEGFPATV
Chain of Peroxisome proliferator-activated receptor gamma (Homo sapiens) (P37231 whole entry, looked up, the tested form may be a part): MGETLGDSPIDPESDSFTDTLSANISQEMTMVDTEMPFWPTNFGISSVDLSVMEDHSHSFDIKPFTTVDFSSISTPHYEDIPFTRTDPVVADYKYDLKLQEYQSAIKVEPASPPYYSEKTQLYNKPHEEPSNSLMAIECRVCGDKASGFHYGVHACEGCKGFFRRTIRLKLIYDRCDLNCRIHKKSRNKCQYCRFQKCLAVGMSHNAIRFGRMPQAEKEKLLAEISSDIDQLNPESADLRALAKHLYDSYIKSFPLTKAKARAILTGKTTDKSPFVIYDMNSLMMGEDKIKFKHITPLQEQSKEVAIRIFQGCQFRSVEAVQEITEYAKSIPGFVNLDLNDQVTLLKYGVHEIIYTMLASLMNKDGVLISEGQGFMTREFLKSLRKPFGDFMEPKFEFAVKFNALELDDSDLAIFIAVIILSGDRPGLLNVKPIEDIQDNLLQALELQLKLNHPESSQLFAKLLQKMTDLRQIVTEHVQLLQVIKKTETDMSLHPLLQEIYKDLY
Chain of Bile acid receptor (Homo sapiens) (Q96RI1 whole entry, looked up): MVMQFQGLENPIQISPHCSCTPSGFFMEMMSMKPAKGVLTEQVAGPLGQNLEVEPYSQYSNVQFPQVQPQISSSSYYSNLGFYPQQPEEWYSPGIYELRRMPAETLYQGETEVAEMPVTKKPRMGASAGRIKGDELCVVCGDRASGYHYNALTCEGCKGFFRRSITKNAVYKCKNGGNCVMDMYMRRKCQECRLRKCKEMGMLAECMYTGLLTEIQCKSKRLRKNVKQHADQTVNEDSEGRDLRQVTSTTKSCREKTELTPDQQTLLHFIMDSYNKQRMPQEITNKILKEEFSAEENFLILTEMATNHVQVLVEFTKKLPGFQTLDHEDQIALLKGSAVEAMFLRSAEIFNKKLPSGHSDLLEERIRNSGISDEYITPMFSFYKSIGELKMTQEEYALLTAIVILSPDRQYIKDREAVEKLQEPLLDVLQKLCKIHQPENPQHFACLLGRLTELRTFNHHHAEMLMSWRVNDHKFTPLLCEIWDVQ
Chain of Retinoic acid receptor RXR-alpha (Homo sapiens) (P19793 whole entry, looked up, the tested form may be a part): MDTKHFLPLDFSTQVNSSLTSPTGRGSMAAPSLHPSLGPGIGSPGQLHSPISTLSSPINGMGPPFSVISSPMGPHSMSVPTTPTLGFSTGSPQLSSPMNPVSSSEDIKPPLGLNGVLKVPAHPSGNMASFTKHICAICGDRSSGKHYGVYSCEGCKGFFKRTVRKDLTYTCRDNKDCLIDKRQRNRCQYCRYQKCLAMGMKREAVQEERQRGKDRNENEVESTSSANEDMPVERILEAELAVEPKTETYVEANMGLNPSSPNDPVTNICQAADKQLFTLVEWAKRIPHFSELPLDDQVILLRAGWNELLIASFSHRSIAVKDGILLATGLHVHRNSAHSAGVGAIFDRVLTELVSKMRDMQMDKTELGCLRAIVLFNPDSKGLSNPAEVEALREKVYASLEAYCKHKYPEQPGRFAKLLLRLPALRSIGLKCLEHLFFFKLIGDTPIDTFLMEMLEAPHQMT

CCCOC(=O)c1ccc(O)cc1
active: [1] 8.13 µM | [2] 27.6 µM | [5] 58.5 µM | [10] 35.4 µM | [11] 24.4 µM | [12] 7.73 µM | [14] 79.4 µM | [15] 26.8 µM | [18] 5.71 µM
inactive: all other assays above

CCc1nn(C2CCCCC2)c2cc(C3(C#N)CCC(C(=O)O)CC3)ccc12 (stereo not given)
inactive: [1] | [2] | [3] | [6] | [8] | [9] | [10] | [11] | [12] | [13] | [14] | [15] | [16] | [17] | [18]
active: [5] 41.3 µM | [6] 76.9 µM | [7] 79.7 µM and 73.6 µM | [19] 31.1 µM

CCCCCCCCCCCCCCCS(=O)(=O)Oc1ccccc1
active: [11] 5.88 µM | [12] 5.48 µM | [15] 3.8 µM | [18] 4.08 µM
not listed: [6]
inactive: all other assays above

Cc1cc(CCN2CCN(c3nsc4ccccc34)CC2)cc2c1NC(=O)CC2(C)C
active: [2] 16.1 µM | [3] 15.3 µM
inactive: [1] | [5] | [8] | [9] | [19]

O=C(O)Cc1cc(I)c(Oc2cc(I)c(O)c(I)c2)c(I)c1
active: [2] 44.5 µM | [3] 48.3 µM | [6] 11.6 µM | [7] 6.55 µM | [8] 10.6 µM | [9] 11.8 µM
inactive: [1] | [19]

CCCCCCCCCCCCc1ccccc1S(=O)(=O)O
inactive: [1] | [5] | [7] | [8] | [9]
active: [2] 96 µM | [3] 94.4 µM | [6] 76 µM and 80.5 µM | [19] 50 µM
